In the library only some 21% were active in any assay of this set; here they are far more common.
IL-1B inflam inh: inflammasome signaling inhibition, IL-1 beta readout | 4.7% of 360,000 active | THP-1 LPS/ATP IL-1B secretion, AlphaLISA, 16 h; hits give low values | activity change, % at 57.5 µM; in the data active = activity change below about -50%; inconclusive = mostly about -30% to -49%; also: % is scaled to controls: 0 for no effect and ±100 for the full control effect
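Secreted IL-1B measured by AlphaLISA bead assay after 16 h compound exposure of THP-1 cells; compounds (final up to 57.5 uM) added 1 h before LPS (250 ng/mL) and ATP (1.25 mM) stimulation; lower signal means less secretion.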
D3 ag: activates the human D3 dopamine receptor; max activation, %; D3R DiscoveRx beta-arrestin cells, luminescence, 90 min; P35462; 0.58% of 410,000 active; in the data active = max activation above about 30%; also: 0% is about no effect
Target sequence (P35462 whole entry, looked up): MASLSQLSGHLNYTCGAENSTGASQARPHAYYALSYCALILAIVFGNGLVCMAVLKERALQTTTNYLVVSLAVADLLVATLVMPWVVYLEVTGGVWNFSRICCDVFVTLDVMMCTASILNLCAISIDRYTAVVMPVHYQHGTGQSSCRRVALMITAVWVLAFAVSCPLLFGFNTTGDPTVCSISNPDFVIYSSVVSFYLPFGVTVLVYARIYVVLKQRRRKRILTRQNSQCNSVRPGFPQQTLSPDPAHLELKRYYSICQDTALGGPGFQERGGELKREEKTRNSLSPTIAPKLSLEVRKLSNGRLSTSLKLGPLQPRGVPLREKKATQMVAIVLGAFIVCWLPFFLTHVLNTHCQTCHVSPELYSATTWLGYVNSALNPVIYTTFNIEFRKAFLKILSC
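Agonist-mode cell screen: cells plated at 1500/well and incubated overnight at 37 °C, then exposed to library compounds for 90 min at 37 °C. Detection reagent was added for 30–60 min at room temperature, and luminescence was read.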
TDP1 cell noCPT: qHTS for Inhibitors of human tyrosyl-DNA phosphodiesterase 1 (TDP1): qHTS in cells in absence of CPT | DT40 Tdp1-/- hTDP1 cells, no CPT, ATP luminescence, 48 h | Potency, µM (doses to about 46.2 µM), inactives show at the top dose activity change, negative = growth inhibition, most hits filed as inhibitors | 15% of 420,000 active | AID 686978, 2013; also: potency is read from the fitted curve at half-maximal effect; % is scaled to controls: 0 for no effect and ±100 for the full control effect; nearly all actives have a fitted effect of over 55% in size
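Stably hTDP1-transfected Tdp1-null chicken DT40 cells were treated with library compounds minus camptothecin and grown for at least 48 hr at 37 °C, after which cellular ATP was quantified by luminescence.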
TDP1 cell CPT: DT40-hTDP1 cell growth loss with CPT | chicken DT40 Tdp1-/-;hTDP1 cells + 20 nM CPT, ATP luminescence, 48 h | Potency, µM (highest dose often 46.2 µM), for the others: at the top dose activity change, negative = growth inhibition, most hits filed as inhibitors | 12% of 420,000 active | AID 686979; also: potency is read from the fitted curve at half-maximal effect; % is scaled to controls: 0 for no effect and ±100 for the full control effect; nearly all actives have a fitted effect of over 55% in size
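Chicken DT40 Tdp1-/- cells complemented with human TDP1, 400 cells/well, exposed to compounds plus 20 nM camptothecin for at least 48 h at 37 C; viability read as ATP content by CellTiter-Glo luminescence.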
DRD3 antagonist: antagonists of human D3 dopamine receptor; P35462; max response, negative = inhibition, %; 2.5% of 360,000 active; D3R cells, DiscoveRx beta-arrestin luminescence, antagonist mode; hits give low values; in the data active = max response below about -50%; inconclusive = no clear call, values can overlap the other calls; also: % is scaled to controls: 0 for no effect and ±100 for the full control effect
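Cells plated overnight at 1500 cells/well, then exposed to library compounds with dopamine controls for 90 minutes at 37 degrees C. DiscoveRx reagent added for 30–60 minutes at room temperature; luminescence read, quantitative HTS format.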
ClpP mod: qHTS Assay for Activators of ClpP. purified B. subtilis ClpP, FRET peptide cleavage, 20 min. ATP-dependent Clp protease proteolytic subunit (Bacillus subtilis (strain 168)), P80244. 1.9% of 340,000 active. Potency, µM (top dose mostly 57.5 µM), without a hit: at the top dose activity change, negative = active; active = well fitted falling curve with a large enough effect; inconclusive = small, poorly fitted or top-dose-only effect; inactive = no such curve, though single readings can be large or run the other way; also: potency is read from the fitted curve at half-maximal effect; the source files actives as falling curves though it sought activators and does not explain the sign; nearly all actives have a fitted effect of over 65% in size
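Buffer: 100 mM Tris/HCl pH8, 100 mM KCl, 0.05% low protease BSA, 2.5% glycerol, 0.01% Tween-20. ClpP 10 microg/mL final; 20 min RT; delta FRET normalized to ADEP and DMSO controls.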
* hit, by the source's call; u = inconclusive; x = no result shown; [ ] = remark or other dose. Unless noted, calls follow the shape of the dose curve; as a rule, active = well fitted inhibition curve with a large enough effect; inconclusive = small, poorly fitted or top-dose-only effect; inactive = flat fitted curve, though single readings scatter.

SMILES	IL-1B inflam inh	D3 ag	TDP1 cell noCPT	TDP1 cell CPT	DRD3 antagonist	ClpP mod
CCCOc1ccccc1C(=O)Nc1nc2c(s1)CCCC2	x	-10	18µM*	21µM*	x	30%
COc1cc(OC)c(C2Nc3c(C)cccc3-c3cc(C)nn32)cc1OC (stereo not drawn)	x	6	u	u	x	u
CCOc1cccc(CN2CCC(n3cc(C(=O)N4CCCCC4)nn3)CC2)c1O	x	x	-10%	12%[9.04 µM]	x	x
COc1ccc(CN(CC2CCCO2)C(=O)CN2C(=O)C(C)Oc3ccc(C)cc32)cc1OC (stereo not drawn)	-8	8	18µM*	u	-20	0%
O=C(c1ccco1)N1CCCN(C(=O)c2ccco2)CC1	0	-2	-30%	u	27	-1%
Cc1ccc(C(=O)NCCc2cccc(Cl)c2)cc1[N+](=O)[O-]	-56*	-4	21µM*	21µM*	9	-1%
Cc1cccc(CN2[C@H](CO)C=CS2(=O)=O)c1	-25	1	27%	7%	14	1%
CN(CC(O)CON=C1c2ccccc2-c2ccccc21)S(=O)(=O)c1ccc(Br)cc1 (stereo not drawn)	u	-7	u	16µM*	4	-7%
CCC(C)Nc1nc(Cl)nc(NCCOc2ccccc2)n1 (stereo not drawn)	-2	10	-24%	-13%	18	28µM*
Cc1ccc(C)c(S(=O)(=O)c2nnn3c2nc(NCc2ccc4c(c2)OCO4)c2sccc23)c1	x	12	u	18µM*	x	u
Cc1ccccc1OCC(=O)Nc1nnc(SCc2cc(=O)n3cc(Cl)ccc3n2)s1	x	4	-19%	-12%	x	-5%
CCCN1CNc2c(c(=O)[nH]c(=S)n2CCC(C)C)C1	x	x	u	-22%	x	-2%
CCn1c(=O)c2cc(C(=O)NC3CCCCCC3)sc2c2ccccc21	x	-18	16µM*	16µM*	x	3%
COCCCNc1ncnc2sc(C(=O)N3CCCCC3)c(C)c12	x	x	u	-13%[9.04 µM]	x	x
COc1cccc(OC)c1NC(=O)c1ccc(-c2cc(Cl)ccc2Cl)o1	-58*	-7	u	u	-16	-24%

High-throughput results from PubChem.
